From PubChem BioAssay (NCATS)
Results filed as inconclusive are left out. Calls of active or inactive are those of the source. Calls follow the shape of the full dose curve.

Target: Atrial natriuretic peptide receptor 1 (Homo sapiens) (UniProt P16066)
Assay: Natriuretic polypeptide receptor (hNpr1) antagonism - Pilot CMLD screen (AID 1347052);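 also: HEK293 cells with hNpr1 stimulated by hNppA peptide at 0.1 nM; cGMP level read as GloSensor luciferase luminescence after agonist stimulation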
Details: HEK293 hNpr1 GloSensor cGMP luminescence, ANP-stimulated; series mostly up to 9.22 µM; activity change, negative = inhibition: at the top concentration
% is scaled to controls: 0 for no effect and ±100 for the full control effect.

Atrial natriuretic peptide receptor 1 (Homo sapiens), sequence (P16066 whole entry, looked up): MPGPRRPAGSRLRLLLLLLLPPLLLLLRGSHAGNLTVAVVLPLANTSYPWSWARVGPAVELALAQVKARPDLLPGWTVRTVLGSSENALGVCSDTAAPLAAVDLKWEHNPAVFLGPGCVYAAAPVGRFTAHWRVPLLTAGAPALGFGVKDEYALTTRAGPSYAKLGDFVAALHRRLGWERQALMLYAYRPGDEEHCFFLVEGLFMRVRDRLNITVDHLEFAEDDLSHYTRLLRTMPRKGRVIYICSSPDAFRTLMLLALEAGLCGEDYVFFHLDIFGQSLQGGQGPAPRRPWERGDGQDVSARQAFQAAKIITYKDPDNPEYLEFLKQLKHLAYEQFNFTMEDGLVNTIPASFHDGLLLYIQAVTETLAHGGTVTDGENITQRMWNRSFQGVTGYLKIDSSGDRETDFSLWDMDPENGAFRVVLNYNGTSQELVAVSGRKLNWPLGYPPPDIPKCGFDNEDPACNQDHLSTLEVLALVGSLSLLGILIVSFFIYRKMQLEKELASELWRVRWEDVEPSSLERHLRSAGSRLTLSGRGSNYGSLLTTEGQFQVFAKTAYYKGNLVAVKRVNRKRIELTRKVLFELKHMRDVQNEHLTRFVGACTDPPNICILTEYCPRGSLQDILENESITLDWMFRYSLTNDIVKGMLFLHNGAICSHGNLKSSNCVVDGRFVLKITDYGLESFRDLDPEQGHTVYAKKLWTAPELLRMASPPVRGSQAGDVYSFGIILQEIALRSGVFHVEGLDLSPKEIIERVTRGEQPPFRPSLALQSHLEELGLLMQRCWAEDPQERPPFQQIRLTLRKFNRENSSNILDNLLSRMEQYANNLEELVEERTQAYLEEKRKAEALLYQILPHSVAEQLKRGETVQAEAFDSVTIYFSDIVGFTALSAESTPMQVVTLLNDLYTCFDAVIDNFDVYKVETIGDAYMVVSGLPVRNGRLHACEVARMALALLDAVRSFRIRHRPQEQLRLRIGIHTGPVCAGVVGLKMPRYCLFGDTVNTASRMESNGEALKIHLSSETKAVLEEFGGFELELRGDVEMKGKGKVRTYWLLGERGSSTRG

Activity change, negative = inhibition, inactive:
COc1cccc(CO[C@H]2C=C[C@@H](c3ccccc3)O[C@H]2COC(C)=O)c1 3.83%
COC(=O)C1=C(C(=O)OC)[C@@H]2N(CC=C(C)C)c3ccccc3[C@@]23CCC(=O)N(Cc2cccc(C(F)(F)F)c2)C3=N1 -14.7%
COC1=C[C@H](C(=O)N[C@H]2CCCC[C@H]2NC(C)=O)[C@H](C)[C@@H](c2ccccc2)CC1=O -13.5%
CC(C)=CCN1C(=O)[C@@]2(CC(C)=C[C@@H](COCc3ccccc3)O2)c2ccccc21 1.21%
CCN1C(=NCCCOC(C)C)N[C@@H](CCc2ccccc2)[C@H](C(=O)NCCCOC(C)C)[C@H]1C -0.228%
Cc1c(O)c(=O)ccn1Cc1ccccc1 2.35%
COC(=O)CCCC1=CC2=C(c3ccccc3)C(=O)C(C)(OC(=O)C3CCCC3)C(=O)C2=CN1Cc1ccc(OC)cc1 (stereo not drawn) 0.503%
CCc1cc2c(nc1CC)CCN(CCC(C)=NOC[C@@H](O)COCc1ccco1)C2 3.43%
COC(=O)CCCC1=CC2=C(c3ccccc3)C(=O)C(C)(OC(=O)C3CCCC3)C(=O)C2=CN1c1ccc(OC)cc1 (stereo not drawn) -1.97%
CC(C)=CCCC(C)=CCN1C(=O)[C@]2(O[C@H](COc3ccccc3)CC3=CCCC32)c2c(Br)cccc21 (stereo partly drawn) 11.9%
COC(=O)[C@]1(CC=Cc2ccccc2)C=C[C@@H](C)[C@H](c2ccccc2Br)N1C(=O)C(F)(F)F -2.56%
COc1cc(CO[C@H]2C=C[C@@H](c3ccccc3)O[C@H]2CO)cc(OC)c1 7.68%

Potency, inactive:
CCCCCCCC1=Cc2ccccc2C(CC(C)=O)N1C(=O)OC (stereo not drawn)
